Bioassay records: PubChem BioAssay, National Center for Advancing Translational Sciences (NCATS)
D1 potentiator = Potentiators of Human D1 Dopamine Receptor: qHTS; D(1A) dopamine receptor (Homo sapiens), P21728; potentiation, % at 10 µM; actives 0.036% (n = 360,000); AID 504651, 2011; HEK293 TREx D1 cells, calcium flux, dopamine EC20 potentiation; in the data active = potentiation above about 30%; note: 0% is about no effect
Target sequence (P21728 whole entry, looked up): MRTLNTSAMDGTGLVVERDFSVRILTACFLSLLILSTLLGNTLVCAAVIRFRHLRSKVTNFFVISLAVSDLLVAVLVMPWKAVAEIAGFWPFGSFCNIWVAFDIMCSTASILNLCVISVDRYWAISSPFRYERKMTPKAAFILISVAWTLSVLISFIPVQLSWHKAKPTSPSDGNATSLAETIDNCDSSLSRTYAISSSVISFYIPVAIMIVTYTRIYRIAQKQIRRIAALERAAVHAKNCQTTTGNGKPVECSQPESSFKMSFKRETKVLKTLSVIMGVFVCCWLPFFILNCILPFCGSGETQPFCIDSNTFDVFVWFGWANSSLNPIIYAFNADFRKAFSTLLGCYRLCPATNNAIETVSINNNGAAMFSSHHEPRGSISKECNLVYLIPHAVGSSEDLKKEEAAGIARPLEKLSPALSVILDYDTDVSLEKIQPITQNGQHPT
TRHR agonist = qHTS for Small Molecule Agonists and Allosteric Enhancers of Human TRH Receptor: Primary Screen for Agonists | Thyrotropin-releasing hormone receptor (Homo sapiens), P34981 | activation, % at 2 µM | AID 493084, 2011 | actives 0.18% (n = 360,000) | TRHR cells, calcium flux fluo-8, FDSS agonist mode; note: 0% is about no effect
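Steps: seed TRHR cells overnight; add fluo-8 no-wash Ca dye, RT 30 min–1.5 h; record 10 s baseline; pin-transfer compounds; monitor fluorescence 1 cycle/s for the agonist window. Calcium increases flag candidate agonists.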
D1 agonist = Allosteric Agonists of the Human D1 Dopamine Receptor: qHTS | D(1A) dopamine receptor (Homo sapiens), P21728 | HEK293 T-REx D1 cells, calcium flux, agonist mode | activation, % at 2 µM | actives 1% (n = 360,000); note: 0% is about no effect
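Agonism was scored from calcium flux recorded over 180 s (1 read/s) after pintool compound addition, following a 10-cycle baseline. Cells were inducible force-coupled HEK293 TREx D1, plated overnight at 30 C and loaded with no-wash calcium dye.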
D1 antagonist = Antagonist of Human D 1 Dopamine Receptor: qHTS. D(1A) dopamine receptor (Homo sapiens), P21728. HEK293 TREx D1 cells, calcium flux, dopamine EC80; hits give low values. activity change, negative = inhibition, % at 10 µM. actives 3.2% (n = 360,000); in the data active = activity change below about -30%; note: % is set by controls: 0 for no effect and ±100 for the full control effect
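Antagonism measured as reduced calcium response to an EC80 dopamine addition following 180 s compound pre-read; cells were inducible HEK293 Trex D1 plated overnight at 30 C, read kinetically at 1 cycle/sec.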
TRHR PAM = qHTS for Small Molecule Agonists and Allosteric Enhancers of Human TRH Receptor: Primary Screen for Enhancers; Thyrotropin-releasing hormone receptor (Homo sapiens), P34981; AID 493056, 2011; TRHR cells, fluo-8 calcium fluorescence, EC20 TRH enhancement; enhancement, % at 2 µM; actives 0.66% (n = 360,000); in the data active = enhancement above about 30%; note: 0% is about no effect
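Enhancer read-out: after compound pinning and an initial kinetic agonist-mode read, an EC20 of TRH (10 nM final) was injected and fluo-8 calcium signal (Ex 480/Em 530) followed at 1 s/cycle for 100 cycles in TRHR-expressing cells.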
Epigenetic derep = Quantitative High-Throughput Screen for Regulators of Epigenetic Control. murine LDR cells, GFP reporter derepression, 30 h. Potency, µM (series often up to 53.9 µM), without a hit: at the highest dose GFP activation, actives largely listed as activators. actives 0.2% (n = 280,000). AID 1865, 2009; active = well fitted activation curve with a large enough effect; inconclusive = small, poorly fitted or top-dose-only effect; note: potency is the fitted concentration of half-maximal effect; % of control where 0% means no effect; nearly all actives have a fitted effect of over 60% in size
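GFP-positive cell count by laser-scanning cytometry (objects 20–120 um) after 30 h, 37 C compound exposure of murine LDR cells; reporter is CMV-GFP integrated at a silenced locus, inducible by HDAC or DNMT inhibitors.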
Starred values were filed as active, the others as inactive; u = inconclusive; x = not tested or not shown; ! = not confirmed by another sample; [ ] = dose if it differs, or a comment. An excerpt weighted towards active compounds, which were near 4.6% of everything screened. Cut-off read from the data, not from the text of the source, unless noted: active = activation above about 30%; inactive = the rest.

SMILES	D1 potentiator	TRHR agonist	D1 agonist	D1 antagonist	TRHR PAM	Epigenetic derep
Cc1c(Cl)cccc1NC(=O)CCn1nc(C)c2c(C)n(-c3ccccc3)nc2c1=O	3.4	0.1	0.2	3.0	4.0	-1.1%
CC(C)(C)C(=O)Nc1sc2c(c1C#N)CCN(Cc1ccccc1)C2	5.8	11.3	33.4*	3.0	0.1	x
COc1cc2cc(C(=O)N3CCc4ccccc4C3)[nH]c2cc1OC	-7.0	-1.0	-1.0	-33.4*	0.8	x
O=C(Cn1ncc2c(Cl)cccc21)NCc1cccc(Br)c1	-4.8	-0.9	9.4	-30.2*	-3.8	3.5%
Cc1ccc(S(=O)(=O)COCCN2CCN(S(=O)(=O)c3ccc(C)cc3)CCC2=O)cc1	x	x	x	x	x	-0.1%
CCN1c2ccccc2-c2nc(SCC(=O)Nc3c(C)cc(C)cc3C)ncc2S1(=O)=O	1.9	0.1	2.3	13.1	5.9	-1.4%
Cc1ccc(/C=C/c2onc(C)c2S(=O)(=O)N2CCC(C(=O)NCc3ccc(C)o3)CC2)cc1	-3.0	-1.3	11.0	10.0	26.9	-0.5%
CCN(CC)S(=O)(=O)c1cc(C)c(C)cc1OCC(=O)NC1CCCC1	-16.1	-0.6	-0.2	-34.5*	2.2	x
CCN1CCOC(=O)C1CC(=O)Nc1cc(Cl)ccc1OC (centres undefined)	1.6	1.0	-0.9	0.8	0.3	-0.2%
COc1ccccc1N1CCN(Cc2ccc(-c3ccccc3[N+](=O)[O-])o2)CC1	-8.6	-0.5	2.0	-73.9*	-3.0	x
CC1=C(C(=O)Nc2ccc(C)cc2C)C(CC(C)C)n2nc(SCc3ccccc3C)nc2N1 (centres undefined)	-1.9	0.9	-1.4	-35.5*	-1.8	-1.1%
COc1cccc(C(=O)NCC(c2ccc(N(C)C)cc2)N2CCCC2)c1OC (centres undefined)	0.0	-0.6	0.3	-1.0	3.9	-3.6%
CCN(C(=O)c1ccc2c(=O)n3c(nc2c1)CCCCC3)c1cc(C)ccc1C	-2.6	-0.2	-0.5	-52.1*	3.3	0.0%
CCCCN1C2CCCC1CC(NC(=O)C1CCCCC1)C2 (centres undefined)	-3.4	0.0	0.8	-54.7*	1.7	0.0%
Cc1nn(-c2ccccc2)c(Cl)c1C(=O)OC(C)C(=O)Nc1ccc2c(c1)OCO2 (centres undefined)	7.5	-0.9	-0.1	-70.7*	0.6	-0.9%
C=CCOC(=O)N[C@@H](c1ccccc1)[C@@H](C)[N+](=O)[O-]	x	x	x	x	x	-1.1%
O=Cc1coc2ccc3ccccc3c2c1=O	0.8	0.1	6.2	-3.7	1.4	x
COc1cccc(CNC(=O)c2ccc(CS(=O)Cc3ccc(Cl)cc3)o2)c1 (centres undefined)	-4.8	0.0	1.8	-12.1	0.2	3.0%
O=C(Nc1ccccc1F)c1nc(S(=O)(=O)Cc2ccccc2F)ncc1Cl	-3.8	-1.4	1.1	-44.5*	-9.4	u
N#Cc1nc(Nc2cc(Cl)cc(Cl)c2)nc(NC2CCCC2)n1	-1.0	1.6	0.8	-20.8	3.1	x
COc1ccc(-c2cc3ccccc3nc2N)cc1OC	-5.4	0.3	12.3	-38.1*	2.2	x
O=C(Nc1ccc(Cl)cc1)c1ccc(-n2cccn2)c([N+](=O)[O-])c1	-2.8	-0.3	18.6	-32.2*	-4.5	-0.9%
O=C(OC1CCOC1=O)c1cc(-c2ccc(Br)cc2)nc2ccccc12 (centres undefined)	3.2	-0.2	6.4	12.1	17.4	-0.9%
CC1(c2ccc(Cl)cc2)NC(=O)N(CC(=O)N2CCc3ccccc3C2)C1=O (centres undefined)	0.9	3.5	31.8*	27.8	5.1	x
COc1ccc(N=c2oc3c(OC)cccc3cc2C(=O)NCc2ccco2)cc1OC	5.2	-0.6	-0.4	-7.5	2.0	12.6µM*
SMILES	D1 potentiator	TRHR agonist	D1 agonist	D1 antagonist	TRHR PAM	Epigenetic derep
COC(=O)c1ccc(S(=O)(=O)NCc2ccc(OC)cc2)n1C	2.9	0.9	6.8	-3.0	-0.3	-1.1%
O=C(NCC1CCN(Cc2cccc(Cl)c2)CC1)Nc1cc(Cl)ccc1Cl	-0.6	2.4	18.5	11.8	-1.1	1.2%
CNCCCC1Sc2ccccc2Oc2ccccc21 (centres undefined)	-7.9	1.3	23.5	-41.8*	-1.6	-1.2%
CC(C)(C)CNC(=O)c1ccc2c(c1)S(=O)(=O)c1cc(Cl)ccc1C2=O	4.7	-0.5	3.5	-32.5*	0.6	x
Cc1ccc(S(=O)(=O)N2CCN(Cc3ccco3)CC2)c(C)c1	37.5*	-0.3	4.0	-7.6	-6.0	x
CC(C)[C@H]1COC(c2cc(Cl)cc(Cl)c2)=N1	x	x	x	x	x	1.2%[96.6 µM]
CCOCCn1ccc2c(OCC(=O)Nc3ccc(OC(F)(F)F)cc3)cccc2c1=O	-0.8	-0.1	-1.9	x	-1.3	4.6%
COc1ccc(O[C@H]2C=C[C@@H](c3ccccc3)O[C@H]2CO/N=C\C[C@@H]2C=C[C@H](OC(C)=O)[C@H](COC(C)=O)O2)cc1	x	x	x	x	x	0.0%[10.1 µM]
CCOc1ccc(N(C)S(=O)(=O)c2ccc3c(c2)C(C)(C)C(=O)N3C)cc1	-2.8	-0.6	1.9	-35.5*	5.9	4.1%
CCOc1ccccc1CNC(=O)c1ccc(-c2nc(CSc3ccc(C)cc3)c(C)o2)cc1	-2.4	1.4	14.2	6.1	-0.6	5.7%
O=C1CC(C(=O)Nc2cccc3ccccc23)C2(CCCC2)O1 (centres undefined)	1.8	0.8	34.1*	17.2	0.1	-1.1%
Cc1c(O)ccc(NS(=O)(=O)c2ccccc2)c1C	-4.0	0.5	1.3	-36.4*	-0.9	4.9%
Cc1cc(C(=O)CSc2n[nH]c(N)n2)c(C)n1-c1ccc2c(c1)OCO2	-0.1	0.0	0.8	-39.6*	1.6	-0.9%
CCCOc1ccc(C(=O)Nc2ccc(-c3cc4ccccc4oc3=O)c(C)c2)cc1	-0.7	0.3	4.7	-8.2	20.3	-1.6%
COc1cccc(OC)c1C(=O)Nc1cc2c(cc1N1CCOCC1)n(C)c(=O)n2C	-2.2	0.3	2.8	-4.3	8.4	x
Cc1cc(/C=C2\C(=N)N3N=C(C(C)C)SC3=NC2=O)c(C)n1Cc1ccccc1	-1.7	1.2	111.7*	-40.0*	-2.6	-3.1%
COc1ccccc1-c1ccc(SCc2ccccc2)nn1	-4.5	0.4	5.0	-22.6	6.3	-0.1%
